# According to PubChem BioAssay (Tox21):
# Where “and” joins values, the source holds several entries; their conditions need not be identical. Identical values can stand only once. Inconclusive results are not listed. Entries that show only a call come without a potency. More than one record can exist for a structure, and the calls need not agree. Calls of active or inactive are those of the source. Unless noted, calls come from the whole dose curve.
# What was measured:
# [1] = Nuclear factor erythroid 2-related factor 2/antioxidant responsive element (Nrf2/ARE) small molecule agonists: qHTS cell viability counter screen in human keratinocytes (AID 1919968; active = well fitted curve in the direction sought with a large enough effect in the repeat runs; an effect the other way counts as inactive or inconclusive; note: nearly all actives have a fitted effect of over 55% in size; note: potency is the fitted concentration of half-maximal effect)
# In short: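 Parallel cytotoxicity read: KeratinoSens HaCaT cells, compound treatment 23 h, viability by CellTiter-Fluor fluorescence 1 h post-reagent.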
# [2] = molecular target: KiSS-1 receptor (Homo sapiens) (UniProt Q969F8); test: Human kisspeptin (KISS1R) small molecule agonists, calcium flux assay in KISS1R-HEK293 cells (AID 1920064; active = well fitted curve in the direction sought with a large enough effect in the repeat runs; an effect the other way counts as inactive or inconclusive; note: potency is the fitted concentration of half-maximal effect)
# Chain of KiSS-1 receptor (Homo sapiens) (Q969F8 whole entry, looked up): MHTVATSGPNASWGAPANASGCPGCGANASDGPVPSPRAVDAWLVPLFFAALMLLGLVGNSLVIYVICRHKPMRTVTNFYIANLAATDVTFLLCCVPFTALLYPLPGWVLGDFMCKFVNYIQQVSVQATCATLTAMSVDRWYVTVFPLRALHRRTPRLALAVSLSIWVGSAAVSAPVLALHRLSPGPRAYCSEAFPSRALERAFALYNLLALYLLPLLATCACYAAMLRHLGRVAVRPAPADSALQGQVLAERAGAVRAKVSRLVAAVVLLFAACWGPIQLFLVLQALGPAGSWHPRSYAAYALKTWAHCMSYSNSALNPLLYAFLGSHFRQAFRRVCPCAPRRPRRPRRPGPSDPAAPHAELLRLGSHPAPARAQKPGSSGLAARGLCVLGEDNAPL
# In short: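 Triplicate 15-concentration series were applied to dye-loaded human KISS1R HEK293 cells, and agonist-evoked calcium fluorescence was captured for 3 min.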
# [3] = G protein-coupled receptor (GPCR) small molecule agonists, calcium flux assay: HEK293 wild type cell line counter screen (AID 1920065)
# In short: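 Non-specific calcium responders were flagged by adding DMSO-dissolved compounds to dye-loaded cells and reading 480/540 nm fluorescence each second for 3 min; ATP served as positive control.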
# [4] = p53 small molecule agonists, cell-based qHTS assay with human liver microsomes (AID 1963577)
# In short: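 Compounds act here after metabolic activation: human liver microsomes and NADPH, both at 0.5 mg/mL final, were co-added to p53RE-bla cells. Incubation ran 16 h at 37 C, followed by LiveBLAzer detection.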
# [5] = p53 small molecule agonists, cell-based qHTS assay with rat liver microsomes (AID 1963578)
# In short: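 Read-out is beta-lactamase reporter fluorescence (LiveBLAzer, 2 h, room temperature, dark) in p53RE-bla cells treated 16 h at 37 C with compound, rat liver microsomes and NADPH, both 0.5 mg/mL final.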
# [6] = p53 small molecule agonists, cell-based qHTS assay with rat liver microsomes: qHTS cell viability counter screen (AID 1963580); note: nearly all actives have a fitted effect of over 45% in size; note: potency is the fitted concentration of half-maximal effect
# In short: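 Counter screen for cytotoxicity under metabolic activation: rat liver microsomes and NADPH, 0.5 mg/mL final each, added with compounds to p53RE-bla HCT-116 cells; 16 h at 37 C, then ATP luminescence read.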
# [7] = p53 small molecule agonists, cell-based qHTS assay: qHTS cell viability counter screen (AID 1963581); note: nearly all actives have a fitted effect of over 45% in size; note: potency is the fitted concentration of half-maximal effect
# In short: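 Multiplexed with the reporter read, a CellTiter-Glo step (30 min, room temperature) gauges ATP-based viability of HCT-116 p53RE-bla cells after 16 h compound incubation at 37 C.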
# [8] = p53 small molecule agonists, cell-based qHTS assay (AID 1963582; active = well fitted activation curve with a large enough effect in the signal ratio in the repeat runs, not every such curve was filed as active; the % refers to the signal ratio)
# In short: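 Beta-lactamase reporter cells (p53RE-bla) treated with compounds for 16 h at 37 C; FRET substrate, 2 h, room temperature; fluorescence intensity.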
# [9] = cAMP Responsive Elements (CRE) small molecule antagonists, cell-based qHTS assay (AID 1963591; active = well fitted inhibition curve with a large enough effect in the signal ratio in the repeat runs, not every such curve was filed as active; the % refers to the signal ratio)
# In short: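 Fluorescence intensity from cleaved LiveBLAzer B/G substrate (2 h, room temperature) quantified CRE-bla activity in HEK 293T cells exposed 3 h to compound with 0.25 uM final NKH477.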
# [10] = molecular target: Beta-2 adrenergic receptor (Homo sapiens) (UniProt P07550); test: Adrenergic beta2 receptor (ADRB2) small molecule agonists, cell-based qHTS assay (AID 1963593);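 note: CHO cells stably overexpressing human ADRB2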
# Chain of Beta-2 adrenergic receptor (Homo sapiens) (P07550 whole entry, looked up): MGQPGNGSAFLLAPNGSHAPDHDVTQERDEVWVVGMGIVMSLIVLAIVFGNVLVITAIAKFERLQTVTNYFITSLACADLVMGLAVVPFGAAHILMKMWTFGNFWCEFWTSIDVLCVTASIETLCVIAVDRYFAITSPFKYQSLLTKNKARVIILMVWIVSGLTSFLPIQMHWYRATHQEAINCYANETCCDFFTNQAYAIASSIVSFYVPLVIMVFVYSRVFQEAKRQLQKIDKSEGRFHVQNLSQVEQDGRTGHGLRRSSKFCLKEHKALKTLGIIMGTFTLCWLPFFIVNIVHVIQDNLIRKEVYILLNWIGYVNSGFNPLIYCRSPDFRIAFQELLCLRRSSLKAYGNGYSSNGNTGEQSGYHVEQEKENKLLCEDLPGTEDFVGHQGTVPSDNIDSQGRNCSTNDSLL
# In short: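 CHO cells stably over-expressing ADRB2 were plated overnight at 37C, then dosed with compounds plus a stimulation mix containing 100uM IBMX and 25uM Ro-20-1724 for 0.5hr at room temperature. cAMP was measured by HTRF competition, 1hr.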
# [11] = molecular target: D(2) dopamine receptor (Homo sapiens) (UniProt P14416); test: Dopamine D2 receptor (DRD2) small molecule agonists, cell-based qHTS assay (AID 1963594); note: nearly all actives have a fitted effect of over 35% in size
# Chain of D(2) dopamine receptor (Homo sapiens) (P14416 whole entry, looked up): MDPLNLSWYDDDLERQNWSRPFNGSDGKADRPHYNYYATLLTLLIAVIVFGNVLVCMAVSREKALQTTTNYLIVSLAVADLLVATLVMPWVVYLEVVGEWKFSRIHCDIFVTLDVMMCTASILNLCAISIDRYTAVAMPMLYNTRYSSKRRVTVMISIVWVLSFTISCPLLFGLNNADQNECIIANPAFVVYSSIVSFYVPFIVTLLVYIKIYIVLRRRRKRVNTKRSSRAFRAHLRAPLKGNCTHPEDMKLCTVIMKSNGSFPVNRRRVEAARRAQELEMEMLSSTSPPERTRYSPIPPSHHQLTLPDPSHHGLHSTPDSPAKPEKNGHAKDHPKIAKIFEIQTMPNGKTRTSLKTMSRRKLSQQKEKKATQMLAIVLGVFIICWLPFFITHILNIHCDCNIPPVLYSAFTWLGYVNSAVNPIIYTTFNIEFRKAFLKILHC
# In short: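 HEK293 cells stably expressing DRD2 were cultured 24 h at 37 C, then given Ro20-1724 (0.1 mM final) and compounds for 10 min at room temperature. NKH477 (200nM) was then added for 30 min. cAMP was read by HTRF.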
# [12] = molecular target: D(2) dopamine receptor (Homo sapiens) (UniProt P14416); test: Dopamine D2 receptor (DRD2) small molecule antagonists, cell-based qHTS assay (AID 1963595; active = well fitted inhibition curve with a large enough effect in the signal ratio in the repeat runs, with a control signal flat; the % refers to the signal ratio; note: potency is the fitted concentration of half-maximal effect)
# In short: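 Cells were plated and grown for 24 h at 37 °C. Ro20-1724 (0.1 mM final) went in first, then compound for 10 min. NKH477 (200 nM) with quinpirole (12 nM) followed for 30 min at RT, then HTRF detection reagents for 1 h.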
# [13] = p53 small molecule agonists, cell-based qHTS assay with human liver microsomes: qHTS cell viability counter screen (AID 1963579); note: nearly all actives have a fitted effect of over 45% in size; note: potency is the fitted concentration of half-maximal effect
# In short: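 Cells carrying the p53 response-element beta-lactamase reporter are treated for 16 h at 37 C with test compounds in the presence of human liver microsomes and NADPH (both 0.5 mg/mL final); ATP-based CellTiter-Glo luminescence then reports viability.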
# [14] = molecular target: 5-hydroxytryptamine receptor 2A (Homo sapiens) (UniProt P28223); test: 5-hydroxytryptamine receptor 2A (HTR2A) small molecule antagonists, cell-based qHTS assay (AID 1963586); note: nearly all actives have a fitted effect of over 45% in size
# Chain of 5-hydroxytryptamine receptor 2A (Homo sapiens) (P28223 whole entry, looked up): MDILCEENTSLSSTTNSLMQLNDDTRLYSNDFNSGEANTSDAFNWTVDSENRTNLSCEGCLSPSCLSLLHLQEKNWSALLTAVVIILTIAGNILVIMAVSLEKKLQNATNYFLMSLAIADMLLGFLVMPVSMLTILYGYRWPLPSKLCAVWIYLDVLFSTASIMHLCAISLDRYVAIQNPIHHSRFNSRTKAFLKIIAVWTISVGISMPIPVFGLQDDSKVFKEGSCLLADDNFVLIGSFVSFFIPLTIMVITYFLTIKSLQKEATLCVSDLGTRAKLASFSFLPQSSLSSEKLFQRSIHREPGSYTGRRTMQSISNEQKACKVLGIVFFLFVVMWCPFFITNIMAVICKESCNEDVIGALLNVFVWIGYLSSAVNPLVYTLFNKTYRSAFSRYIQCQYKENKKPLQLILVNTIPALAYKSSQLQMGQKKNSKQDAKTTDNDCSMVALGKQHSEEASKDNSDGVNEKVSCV
# In short: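 CHO cells stably expressing human HTR2A were plated for 18 h at 37 C, then loaded with calcium dye for 1 h. Compounds were preincubated 5 min at room temperature before DOI (4 nM solution) was added. Kinetic fluorescence was read for 3 min.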
# [15] = molecular target: 5-hydroxytryptamine receptor 2A (Homo sapiens) (UniProt P28223); test: 5-hydroxytryptamine receptor 2A (HTR2A) small molecule agonists, cell-based qHTS assay (AID 1963587); note: nearly all actives have a fitted effect of over 30% in size; note: potency is the fitted concentration of half-maximal effect
# In short: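 HTR2A-CHO cells, plated 18 h at 37 C/5% CO2, dye-loaded 1 h at 37 C; compounds in DMSO added by pin tool (agonist mode). Intracellular calcium flux read as kinetic fluorescence on FDSS over 2 min at 1 s intervals.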
# [16] = molecular target: Muscarinic acetylcholine receptor M1 (Homo sapiens) (UniProt P11229); test: Cholinergic receptor muscarinic 1 (CHRM1) small molecule antagonists, cell-based qHTS assay (AID 1963588); note: nearly all actives have a fitted effect of over 40% in size
# Chain of Muscarinic acetylcholine receptor M1 (Homo sapiens) (P11229 whole entry, looked up): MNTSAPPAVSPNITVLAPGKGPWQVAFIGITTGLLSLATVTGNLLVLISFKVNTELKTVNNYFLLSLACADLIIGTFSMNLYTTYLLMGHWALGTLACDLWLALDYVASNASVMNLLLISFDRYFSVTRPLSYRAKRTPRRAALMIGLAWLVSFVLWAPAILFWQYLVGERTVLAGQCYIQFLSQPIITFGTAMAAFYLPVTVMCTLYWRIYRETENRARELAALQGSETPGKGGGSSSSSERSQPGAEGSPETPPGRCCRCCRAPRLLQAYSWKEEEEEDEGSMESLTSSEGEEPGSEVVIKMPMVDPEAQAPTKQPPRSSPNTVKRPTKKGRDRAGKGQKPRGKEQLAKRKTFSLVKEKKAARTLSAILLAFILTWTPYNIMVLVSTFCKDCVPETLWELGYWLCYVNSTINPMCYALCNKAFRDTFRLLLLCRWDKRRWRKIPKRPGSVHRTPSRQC
# In short: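 Compounds were tested at 15 concentrations in three independent runs. Dye-loaded CHRM1-CHO cells were exposed 5 min at room temperature before stimulation by acetylcholine added at 50nM. Intracellular calcium was read kinetically on FDSS for 3 min.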
# [17] = cAMP Responsive Elements (CRE) small molecule agonists, cell-based qHTS assay (AID 1963590)
# In short: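 Quantitative HTS for CRE agonists: HEK 293T CRE-bla cells, overnight plating, 3 h compound incubation at 37 C/5% CO2, then 2 h room-temperature LiveBLAzer B/G FRET substrate loading.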
# [18] = molecular target: Beta-2 adrenergic receptor (Homo sapiens) (UniProt P07550); test: Adrenergic beta2 receptor (ADRB2) small molecule antagonists, cell-based qHTS assay (AID 1963592); note: series mostly up to about 92 µM; nearly all actives have a fitted effect of over 50% in size
# In short: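 Assay format: CHO-ADRB2 cells, 18-20hr seeding at 37C/5% CO2, then compound plus 1nM isoproterenol agonist mix for 0.5hr RT. Homogeneous time-resolved fluorescence cAMP detection after 1hr, expressed as 665/615 nm ratio.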
# [19] = molecular target: Muscarinic acetylcholine receptor M1 (Homo sapiens) (UniProt P11229); test: Cholinergic receptor muscarinic 1 (CHRM1) small molecule agonists, cell-based qHTS assay (AID 1963589); note: nearly all actives have a fitted effect of over 35% in size; note: potency is the fitted concentration of half-maximal effect
# In short: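 qHTS, 15-point titration, 3 independent runs: compounds pin-transferred onto dye-loaded CHRM1-CHO cells (human M1), calcium fluorescence followed every second to detect agonism.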
# [20] = molecular target: Gonadotropin-releasing hormone receptor (Homo sapiens) (UniProt P30968); test: Human gonadotropin-releasing hormone receptor (GnRHR) small molecule agonists, calcium flux assay in GnRHR-HEK293 cells (AID 1920063); note: nearly all actives have a fitted effect of over 35% in size
# Chain of Gonadotropin-releasing hormone receptor (Homo sapiens) (P30968 whole entry, looked up): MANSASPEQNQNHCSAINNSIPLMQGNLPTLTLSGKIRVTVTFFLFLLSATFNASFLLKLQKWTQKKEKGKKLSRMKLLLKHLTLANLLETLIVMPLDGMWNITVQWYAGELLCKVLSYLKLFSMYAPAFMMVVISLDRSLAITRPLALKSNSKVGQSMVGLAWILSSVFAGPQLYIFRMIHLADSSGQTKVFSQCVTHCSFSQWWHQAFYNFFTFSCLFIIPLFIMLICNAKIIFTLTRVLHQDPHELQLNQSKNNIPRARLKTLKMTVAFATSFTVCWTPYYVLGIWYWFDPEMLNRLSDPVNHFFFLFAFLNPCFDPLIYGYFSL
# In short: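 Calcium flux, agonist mode, human GnRHR stably integrated in HEK293; dye 1 h at 37 C before compound; Ex/Em=480/540 kinetic read, 3 min; 15 concentrations, triplicate.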
SMILES,Potency [1],Potency [2],Potency [3],Potency [4],Potency [5],Potency [6],Potency [7],Potency [8],Potency [9],Potency [10],Potency [11],Potency [12],Potency [13],Potency [14],Potency [15],Potency [16],Potency [17],Potency [18],Potency [19],Potency [20]
Oc1c(Cl)cc(Cl)cc1Sc1cc(Cl)cc(Cl)c1O,13.7 µM (active) and 31.1 µM (active) and 27.3 µM (active),inactive,inactive,inactive,inactive,20.5 µM (active) and 46.5 µM (active) and inactive,36.4 µM (active) and inactive,inactive,inactive,inactive,inactive,inactive,–,–,–,–,–,–,–,–
CNC(=S)N(C)C,inactive,inactive,inactive,inactive,inactive,–,inactive,inactive,inactive,–,inactive,inactive,inactive,inactive,inactive,inactive,inactive,inactive,–,–
CCCNC(=O)NS(=O)(=O)c1ccc(Cl)cc1,inactive,–,inactive,inactive,inactive,inactive,inactive,inactive,inactive,inactive,inactive,inactive,inactive,–,–,–,inactive,inactive,–,–
O=C1O[C@H](CO)[C@@H](O)[C@H](O)[C@H]1O,inactive,–,inactive,inactive,inactive,inactive,inactive,inactive,–,inactive,inactive,inactive,inactive,–,inactive,inactive,inactive,inactive,inactive,–
CCN=c1cc2oc3cc(NCC)c(C)cc3c(-c3ccccc3C(=O)OCC)c-2cc1C,inactive,17.3 µM (active) and 21.9 µM (active),–,inactive,inactive,20.4 µM (active) and 40.8 µM (active),45.6 µM (active),–,–,–,–,34.4 µM (active),40.6 µM (active) and 40.8 µM (active),inactive,5.47 µM (active) and 19.5 µM (active),inactive,–,–,19.4 µM (active) and 19.5 µM (active),–
COc1ccc(OC)cc1,inactive,inactive,inactive,inactive,inactive,inactive,inactive,inactive,inactive,inactive,inactive,inactive,inactive,inactive,inactive,inactive,inactive,inactive,inactive,inactive
Cc1ccnc2c1NC(=O)c1cccnc1N2C1CC1,inactive,inactive,inactive,inactive,inactive,inactive,inactive,inactive,inactive,inactive,inactive,inactive,inactive,–,–,–,inactive,inactive,–,inactive
Cc1cc(CC(=O)O)n(C)c1C(=O)c1ccc(Cl)cc1,inactive,inactive,inactive,inactive,inactive,inactive,inactive,inactive,–,inactive,inactive,inactive,inactive,–,inactive,inactive,–,inactive,inactive,inactive
O=c1cc[nH]c(=S)[nH]1,inactive,inactive,inactive,inactive,inactive,inactive,inactive,inactive,inactive,–,inactive,inactive,inactive and 793 nM (active),–,inactive,inactive,inactive,inactive,inactive,inactive
